Screens as filed in PubChem BioAssay.
Only some compounds are listed: those with a hit (about 1.3% of all), similar ones and a draw of the others.
PREPL inhibitor – inhibits the human prolyl oligopeptidase-like enzyme; Q4J6C6; recombinant PREPL, fluorescence polarization activity-based probe; inhibition, % at 5.96 µM; hit rate 0.68% among 320,000;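 further: 0% = enzyme with DMSO and 100% = wells lacking enzyme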
LYPLA2 inh – blocks human lysophospholipase 2, a PME1 counter-screen. inhibition, % at 5.9 µM. hit rate 0.38% among 320,000. recombinant LYPLA2, FP-Rh probe fluorescence polarization. O95372;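 active means inhibition above the screen-wide mean plus 3 SD, limit set per campaign, cut at about 26% in these data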;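 further: 0% = LYPLA2 with DMSO and 100% = wells lacking LYPLA2 enzyme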
Target sequence (O95372 whole entry, looked up): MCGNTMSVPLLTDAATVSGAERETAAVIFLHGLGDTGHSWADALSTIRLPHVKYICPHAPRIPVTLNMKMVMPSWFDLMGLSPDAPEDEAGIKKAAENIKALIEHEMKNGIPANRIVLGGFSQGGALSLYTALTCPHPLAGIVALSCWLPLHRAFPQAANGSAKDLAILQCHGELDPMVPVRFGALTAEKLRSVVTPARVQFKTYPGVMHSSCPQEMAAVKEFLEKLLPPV
PME-1 inh – PME-1 (human) inhibition; inhibition, % at 5.9 µM; recombinant PME-1, FP-Rh probe fluorescence polarization; Q9Y570; hit rate 0.53% among 320,000;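 active means inhibition above the campaign mean of all compounds plus 3 SD, cut at about 26% in these data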;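 further: competitive labeling of PME-1 active site by serine hydrolase directed probe; 0% = PME-1 with DMSO and 100% = wells lacking PME-1 enzyme; inhibitors block probe labeling so polarization falls and inhibition rises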
Target sequence (Q9Y570 whole entry, looked up): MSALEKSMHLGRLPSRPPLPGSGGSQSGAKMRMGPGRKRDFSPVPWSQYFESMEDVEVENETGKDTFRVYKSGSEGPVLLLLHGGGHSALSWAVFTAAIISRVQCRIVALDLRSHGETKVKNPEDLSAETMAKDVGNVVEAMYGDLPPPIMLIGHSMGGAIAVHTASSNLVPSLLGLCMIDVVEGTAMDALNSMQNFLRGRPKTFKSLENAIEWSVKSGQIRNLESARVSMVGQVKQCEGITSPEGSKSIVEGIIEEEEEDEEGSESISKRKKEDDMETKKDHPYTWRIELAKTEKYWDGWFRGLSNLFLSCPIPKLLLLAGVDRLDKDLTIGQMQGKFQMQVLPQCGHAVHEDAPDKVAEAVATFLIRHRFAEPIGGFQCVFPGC
Fam108B inh – blocks mouse Fam108B hydrolase in RBBP9 counter-screen. recombinant Fam108B, FP-Rh probe fluorescence polarization. inhibition, % at 9.51 µM. hit rate 0.33% among 300,000. AID 1947;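 active means inhibition above the screen mean inhibition plus 3 SD, computed separately per campaign, cut at about 18% in these data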;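 further: inhibitors lower polarization as less probe binds the enzyme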
LYPLA1 counter – LYPLA1 (human) inhibition in PME1 counter-screen; hit rate 0.16% among 320,000; recombinant LYPLA1, FP-Rh probe fluorescence polarization; inhibition, % at 5.9 µM;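 active means inhibition above the mean of all tested compounds plus 3 SD, set per campaign, cut at about 14% in these data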;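 further: inhibitors block serine hydrolase probe labeling of LYPLA1 so polarization falls; 0% = enzyme with DMSO and 100% = wells lacking LYPLA1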
Fam108b confirm – confirmation of mouse Fam108b serine hydrolase inhibitors; inhibition, % at 9.51 µM; shares compounds with Fam108B inh; recombinant Fam108b, FP-Rh probe fluorescence polarization; hit rate 44% among 930; AID 1978;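 active means inhibition above a limit from the primary screen, the mean over all compounds plus 3 SD, cut at about 19% in these data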;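 further: 0% = median of active Fam108b wells and 100% = catalytically dead S170A mutant; inhibitors free the probe so polarization falls as inhibition rises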
Fam108b ABPP HTS – mouse ABHD17B inhibition. shares compounds with Fam108B inh. recombinant Fam108b, gel-based ABPP, fluorophosphonate probe. inhibition, % at 20 µM. hit rate 44% among 260; in the data active means inhibition above about 40%
LYPLA1 confirm – counter-screen for PME1 inhibitors: confirmation of human LYPLA1 inhibitors. shares compounds with LYPLA1 counter. recombinant LYPLA1, FP-Rh probe fluorescence polarization. inhibition, % at 5.9 µM. hit rate 69% among 480. AID 2233;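 active means mean inhibition across replicates above the hit cutoff set in the primary screen, cut at about 15% in these data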;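 further: loss of FP-Rh probe labeling of LYPLA1 seen as lower polarization; 0% = LYPLA1 with DMSO and 100% = wells lacking LYPLA1 enzyme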
LYPLA2 conf – LYPLA2 (human) inhibition, confirmation counter-screen; shares compounds with LYPLA2 inh; recombinant LYPLA2, FP-Rh probe fluorescence polarization; inhibition, % at 5.9 µM; hit rate 72% among 1,100;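 active means mean inhibition across replicates above the hit cutoff set in the primary screen, cut at about 26% in these data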;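 further: blocked labeling of the enzyme by serine hydrolase FP-Rh probe lowers polarization; 0% = enzyme with DMSO and 100% = wells lacking LYPLA2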
LYPLA2 gel ABPP – LYPLA2 (human) inhibition, late stage results. shares compounds with LYPLA2 inh. rhLYPLA2 in mouse brain proteome, gel ABPP FP-Rh. inhibition, % at 20 µM. hit rate 30% among 150. AID 652029;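 active means inhibition of LYPLA2 enzyme probe labeling above about 50%, limit read from the data; inactive means inhibition below that limit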;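 further: loss of FP-Rh probe labeling of the LYPLA2 gel band measured as band density; 0% = DMSO only control band and 100% = blank gel background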
PREPL confirm – confirmation of human PREPL enzyme inhibitors; shares compounds with PREPL inhibitor; recombinant PREPL, fluorescence polarization activity probe; inhibition, % at 5.96 µM; hit rate 67% among 2,000;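 further: 0% = protein with DMSO and 100% = wells lacking protein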
* marks the source's active call; other numbers are inactive results; / = no result given. Unless noted, no stated cut-off is given here; in the data, active means inhibition above about 43%; inactive means the rest.

SMILES | PREPL inhibitor | LYPLA2 inh | PME-1 inh | Fam108B inh | LYPLA1 counter | LYPLA2 conf | PREPL confirm | others
O=C1C(=O)c2ccccc2-c2ccccc21 | 53* | 85* | 37* | 64* | 83* | 90* | 50* | Fam108b confirm=65*;Fam108b ABPP HTS=15;LYPLA1 confirm=85*
O=C(COc1ccc(Cl)cc1)N1CCN(Cc2ccc([N+](=O)[O-])cc2)CC1 | 1 | 57* | -3 | -2 | 9 | 61* | / | LYPLA2 gel ABPP=47
O=C(COc1ccccc1)N1CCN(CCN2C(=O)c3cccc4cccc(c34)C2=O)CC1 | 8 | 16 | -1 | 1 | 3 | / | /
Clc1cc(Cl)cc(NC2=NCCS2)c1 | 2 | -3 | 0 | -1 | -4 | / | /
CCn1nc(-c2ccccc2)nc2c(=O)n(C)c(=O)nc1-2 | 56* | 96* | 42* | 65* | 89* | / | 44* | Fam108b confirm=86*;Fam108b ABPP HTS=0
Cc1nc2c(=O)n(C)c(=O)nc-2n(C)n1 | 44* | 88* | 36* | 66* | 88* | 95* | 51* | Fam108b confirm=82*;Fam108b ABPP HTS=5;LYPLA1 confirm=83*
COc1ccc2[nH]cc(CCN)c2c1 | 14 | 6 | -8 | -4 | 0 | / | /
Cc1ccc(C[n+]2c(-c3ccc(C)cc3)cc(-c3ccc(C)cc3)cc2-c2ccc(C)cc2)cc1 | 55* | 1 | 2 | 3 | 1 | / | 52*
Cc1[nH]c2ccc(OCc3ccccc3)cc2c1CCN | 50* | -2 | -1 | 8 | -3 | / | 44*
Cc1ccc(-n2cc(CNC(C)Cc3cnccn3)c(-c3cccc(C)c3)n2)cc1 (centres undefined) | -1 | -3 | -1 | -3 | 6 | / | /
[O-]c1ccccc1-[n+]1c(-c2ccccc2)cc(-c2ccccc2)cc1-c1ccccc1 | 45* | -1 | 1 | -4 | -2 | / | 54*
C[n+]1c(-c2ccccc2)cc(CCCCc2cc(-c3ccccc3)[n+](C)c(-c3ccccc3)c2)cc1-c1ccccc1 | 46* | -2 | -3 | -3 | -5 | / | 46*
OCCNc1c2c(nc3ccccc13)CCCC2 | 6 | 4 | -12 | -1 | -2 | / | /
CO[C@H]1C=C2CCN(C)[C@H]2C2c3cc4c(cc3C(=O)O[C@@H]21)OCO4 (some centres undefined) | -4 | 1 | 2 | -5 | -2 | / | /
Cc1ccc2c(c1)N(C(=O)CCC(=O)N1CCC3(CC1)OCCO3)CCO2 | 0 | 1 | 2 | -1 | -2 | / | /
CCN1CC2(COC(=O)c3ccccc3N)CCC(OC)C34C5CC6C(OC)CC(O)(C5C6OC)C(O)(C(OC)C23)C14 (centres undefined) | 45* | 2 | 5 | -2 | 1 | / | 45*
O=C(COc1ccccc1F)N1CCN(CCN2C(=O)c3cccc4cccc(c34)C2=O)CC1 | -6 | 38* | 5 | -2 | 8 | 35* | /
COc1ccc(OCC(=O)N2CCN(Cc3nc4cc([N+](=O)[O-])ccc4n3C)CC2)cc1 | 7 | 3 | 4 | 0 | 2 | / | /
COc1ccc(OC)c(N2C(=O)/C(=C/c3ccco3)C(=O)NC2=S)c1 | 41 | 30* | 39* | 82* | -13 | -11 | / | Fam108b confirm=14
CCOC(=O)c1c(NS(=O)(=O)c2ccccc2)n(CCCOC)c2nc3ccccc3nc12 | 46* | 96* | 33* | 9 | 83* | 0 | 11 | LYPLA1 confirm=1
N#Cc1ccc(NC(=O)CN2C(=O)NC3(CCCCCCC3)C2=O)cc1Cl | -7 | -4 | -6 | / | -11 | / | /
Cc1ccc(N)c(N)c1 | -1 | 3 | -3 | / | -1 | / | /
CCN1C[C@]2(COC)CC[C@H](O)[C@]34C1[C@](O)([C@@H](OC)[C@H]23)[C@@]1(O)C[C@H](OC)[C@H]2C[C@@H]4[C@@H]1[C@H]2OC | 1 | 0 | -3 | 2 | 1 | / | /
O=C(CCc1nnc2ccc(NCc3ccccc3Cl)nn12)N1CCC2(CC1)OCCO2 | 22 | 6 | -4 | -1 | -3 | / | /
CC1N=C(c2ccccc2)c2cc(Br)ccc2NC1=O (centres undefined) | 6 | -2 | -1 | 3 | 2 | / | /
SMILES | PREPL inhibitor | LYPLA2 inh | PME-1 inh | Fam108B inh | LYPLA1 counter | LYPLA2 conf | PREPL confirm | others
NC(N)=N/N=C/c1ccc(N(c2ccccc2)c2ccccc2)cc1 | 77* | 8 | 16 | 19* | 3 | / | 68* | Fam108b confirm=19*
C[C@]12CC[C@H](O)CC1=CC(=O)C1C2CC[C@]2(C)C(=O)CCC12 (some centres undefined) | 14 | / | / | / | / | / | /
CC1(CCl)CN1S(=O)(=O)c1ccccc1 (centres undefined) | 5 | 0 | 1 | 1 | -3 | / | /
C=CCn1c(O)c(C(C)=NCCC(c2ccccc2)c2ccccc2)c(=O)[nH]c1=O | 2 | 1 | 2 | 2 | 0 | / | /
CCCCn1c(O)c(C(C)=NCCc2c[nH]c3ccccc23)c(=O)[nH]c1=O | 44* | 21 | 7 | -2 | 1 | / | 36
COP(=O)(OC)C(NC(C)=O)C(Cl)(Cl)Cl (centres undefined) | 3 | 4 | -8 | 0 | -3 | / | /
O=C(COc1ccc(Cl)cc1Cl)N1CCN(C/C=C/c2ccccc2)CC1 | -18 | 76* | 3 | 2 | 13 | 78* | / | LYPLA2 gel ABPP=56*
Cc1nc2cc(C(F)(F)F)ccc2n1C1CCN(Cc2nnnn2Cc2cccs2)CC1 | 8 | 27* | -4 | 1 | -1 | 23 | /
Clc1ccc(C(c2ccc(Cl)cc2)n2cc[n+](CC(OCc3ccc(Cl)cc3Cl)c3ccc(Cl)cc3Cl)c2)cc1 (centres undefined) | -2 | 32* | 2 | 3 | 22* | 43* | / | LYPLA1 confirm=52*
Oc1c(Br)cc(Br)cc1Br | 12 | 1 | 5 | / | 1 | / | /
C[n+]1c2ccccc2nc2ccc(NCCO)cc21 | 69* | 63* | 71* | 72* | 70* | 48* | 66* | Fam108b confirm=42*;Fam108b ABPP HTS=0;LYPLA1 confirm=63*
Cc1[nH]c2ccccc2c1CCNCc1cccnc1 | -6 | 6 | -4 | 2 | 4 | / | /
COC(=O)C1=C(c2cc3ccccc3o2)C[C@@H]2CC[C@H]1N2C(=O)N1CCOCC1 | -3 | 0 | 5 | -1 | 1 | / | /
CNc1ccc2nc3ccccc3[n+](C)c2c1 | 98* | 117* | 116* | 102* | 103* | 94* | 84* | Fam108b confirm=67*;Fam108b ABPP HTS=15;LYPLA1 confirm=83*
Oc1c(Br)c(Br)c(Br)c(Br)c1Br | 6 | 56* | 75* | / | 25* | 58* | / | LYPLA1 confirm=30*
